Screening results (PubChem BioAssay)
Shown are actives, neighbours in structure and some others; about 3.8% of the full set was active somewhere.
esBAF inh = inhibitors of esBAF chromatin remodeling in mouse ES cells. Bmi1-luciferase knock-in reporter, 24 h; 100% = twice the neutral-well signal. reporter increase, % at 12.5 µM. 350,000 compounds, 2% hits; in the data active = activation above about 40%;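 note: 0% = median of the plate's neutral control wells and 100% = double that signal; a rise in the Bmi1 reporter signal indicates esBAF inhibition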
HSF-1 act = increases HSF-1 driven luciferase reporter signal | 300,000 compounds, 1.7% hits | NIH3T3-HGL HSF-1 luciferase reporter, MG132, 8 h; 100% = twice DMSO control signal | activation, % at 9 µM;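 active = mean replicate activation of at least 50% with a set share of replicates each reaching 50%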;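 note: 0% = median of the neutral control wells and 100% = twice that signal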
HSF1 inhib = HSF1 inhibition; NIH3T3-HGL HSE-luciferase, MG132-induced, luminescence 8 h; active compounds read low; activity change, negative = inhibition, % at 7.5 µM (by protocol); 300,000 compounds, 0.77% hits; AID 2098;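 active = more than half of replicate wells show activity change below -50%, luminescence cut by over half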;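 note: luciferase reports HSF-1 transcriptional activity via heat shock element; 0% = median of DMSO wells and -100% = zero luminescence signal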
MITF TRPM1 HTS = MITF TRPM1 promoter activation in melanoma cells; activation, % at 12.5 µM; 300,000 compounds, 0.75% hits; SK-MEL-5 TRPM1-promoter luciferase, 24 h; % of positive control, neutral wells = 0;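 active = mean activation of at least 80% with every replicate also reaching 80%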;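 note: 0% = neutral control wells and 100% = parthenolide positive control wells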
Wnt bcat act = activators of Wnt/beta-catenin signaling. Wnt/beta-catenin reporter cell assay, activator, plate reader. 300,000 compounds, 1.2% hits. activation, % at 9.35 µM. AID 743398; in the data active = activation above about 30%, passing the limit was not always enough;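 note: 0% = neutral control wells and 100% = positive control wells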
The depositor's hits bear a star; ? = inconclusive; . = not tested or not shown.

SMILES	esBAF inh	HSF-1 act	HSF1 inhib	MITF TRPM1 HTS	Wnt bcat act
O=C(C[C@H]1C[C@@H]2c3cc(NC(=O)C4CCOCC4)ccc3O[C@@H]2[C@@H](CO)O1)NCc1ccc2c(c1)OCO2	1.2	.	.	.	.
CC1(C)Cc2c(C#N)c(SCCC#N)nc(N3CCOCC3)c2CO1	-12.9	-68.4	-61.3*	-6.0	0.3
COc1ccc(C2C3=C(CC(C)(C)CC3=O)Nc3c2c(=O)[nH]c(=O)n3Cc2ccccc2)cc1OC (stereo not given)	3.2	-6.5	5.8	13.0	.
C[C@@H]1CN([C@@H](C)CO)C(=O)c2cc(NC(=O)C3CC3)ccc2O[C@@H]1CN(C)CC1CCCCC1	-2.4	.	.	.	.
O=C(c1cn(CC(=O)N2CCCCC2)c2ccccc12)C1CC1	5.1	61.6*	37.7	-7.6	0.9
CC(C)(C)OC(=O)N/N=C/c1ccc(Br)cc1	.	52.8*	18.0	70.5	16.7
O=C(Nc1ccccc1)Nc1nnc(Cc2ccccc2F)s1	5.9	9.4	7.2	.	1.2
Cc1occc1-c1nnc(SCC(=O)Nc2ccccc2)n1Cc1ccccc1	45.5*	-3.6	-1.8	4.9	.
CCOC(=O)c1c(C)[nH]c(C(=O)OCC(=O)Nc2sccc2C(N)=O)c1C	4.1	-74.8	-75.5*	-39.1	0.4
CO[C@@H]1CN(C)C(=O)c2cc(NS(C)(=O)=O)ccc2OC[C@H](C)N(C(=O)CN(C)C)C[C@@H]1C	-8.2	.	.	.	.
CC(=N/O)/C(C)=N\NC(=O)c1ccccn1	11.0	-73.0	-65.9*	46.7	4.5
CC(=O)c1c(C)[nH]c(C(=O)Nc2ccc(C)cc2Br)c1C	85.8*	33.6	22.6	?	26.5
COC(=O)C1CCCCN1C(=O)c1ccc2oc(Cc3ccccc3)nc2c1 (stereo not given)	?	39.3	15.7	107.9*	22.7
COc1ccccc1NC(=O)c1csc2c1CCCC2	.	-0.8	8.7	19.2	14.5
O=C(Nc1cccnc1)c1cc2c(s1)-c1ccccc1OC2	29.4	23.0	-0.2	37.5	15.8
C[C@@H]1CN([C@@H](C)CO)C(=O)c2cccc(NS(=O)(=O)c3ccc(Cl)cc3)c2O[C@H]1CN(C)Cc1ccc(Oc2ccccc2)cc1	-2.1	.	.	.	.
O=C1c2ccccc2C(=O)N1CCc1csc(-c2cccc(F)c2)n1	16.3	82.7*	29.0	21.1	.
Cn1cccc1/C=N/NC(=O)c1sc2ccccc2c1Cl	62.2*	45.4	15.8	44.8	10.8
CCc1nc2cc3sc(CC)nc3cc2s1	76.2*	9.1	-0.5	64.0	16.1
O=C(CCCCn1c(=O)[nH]c2ccsc2c1=O)NCc1ccc2c(c1)OCO2	1.8	-8.5	-1.7	.	2.2
O=C(N/N=C/c1c[nH]c2ccccc12)c1sc2ccccc2c1Cl	59.7*	-32.5	-14.7	38.3	.
CSc1ccc(/C=N\Nc2nncn2N)cc1	12.7	94.9*	37.3	13.9	4.6
O=C(COC(=O)c1ccc(S(=O)(=O)N2CCOCC2)cc1)NC1CCCCCCC1	5.0	-11.7	-1.9	-0.9	89.2*
Cc1cc(C)c2nc(NC(=O)c3ccco3)sc2c1	-32.8	13.2	8.1	22.1	23.6
COc1ccccc1-c1ccc2c(c1)O[C@H](CN(C)C(=O)Nc1cccc(F)c1)[C@@H](C)CN([C@H](C)CO)S2(=O)=O	2.8	.	.	.	.
SMILES	esBAF inh	HSF-1 act	HSF1 inhib	MITF TRPM1 HTS	Wnt bcat act
CCN(CC)C(=O)c1cn(-c2ccccc2)nc1-c1ccc2c(c1)OCCO2	-0.8	-15.3	1.8	0.2	-0.5
COCC(=O)N1C[C@H](C)[C@H](OC)CN(C)C(=O)c2cc(NC(=O)NC(C)C)ccc2OC[C@H]1C	-0.3	.	.	.	.
COc1cc(CNc2ccc3[nH]c(=O)[nH]c3c2)ccc1OCc1ccc(C)cc1	54.6*	13.2	15.8	67.8	44.2*
Cc1nc2ccc(NC(=O)CSc3ccccc3)cc2s1	54.4*	.	.	98.2*	50.0*
Cn1nnc(NC(=O)C(c2ccccc2)c2ccccc2)n1	-1.9	33.7	5.4	-9.9	39.6*
Cc1c(C(=O)NCc2cccnc2)sc2nc(-c3ccccc3)cn12	66.5*	27.1	11.6	.	6.9
Cc1cccc(C(=O)NC2CCN(C(=O)Nc3ccccc3C)CC2)c1	.	-4.0	0.1	-8.0	1.3
C[C@H](NC(=O)C1CCN(S(=O)(=O)c2ccccc2)CC1)C(=O)NC1CC1	-4.1	.	.	.	-2.9
O=C(Nc1ccc(F)cc1)c1nsc(Cl)c1Cl	21.7	49.1	13.6	21.2	.
COc1ccc(-c2cn3nc(C)c(C)nc3n2)cc1OC	46.7*	.	.	?	?
O=C(NC1CCCCCC1)C1CCN(S(=O)(=O)c2ccccc2)CC1	1.2	55.3*	7.7	.	-5.7
